Source: PubChem BioAssay

Biological target: Pro-neuregulin-1, membrane-bound isoform (Homo sapiens) (UniProt Q02297)
Assay: NRG1 binders on small-molecule microarrays, primary screen, psychiatric disease protein project, biochemical, small-molecule microarray, fluorescence 635/667 (AID 1075);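 further: score combines 667 nm spot fluorescence with signal to noise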
Settings: NRG1 binding, 635 nm fluorescence, higher = more signal

Pro-neuregulin-1, membrane-bound isoform (Homo sapiens), sequence (Q02297 whole entry, looked up, canonical isoform): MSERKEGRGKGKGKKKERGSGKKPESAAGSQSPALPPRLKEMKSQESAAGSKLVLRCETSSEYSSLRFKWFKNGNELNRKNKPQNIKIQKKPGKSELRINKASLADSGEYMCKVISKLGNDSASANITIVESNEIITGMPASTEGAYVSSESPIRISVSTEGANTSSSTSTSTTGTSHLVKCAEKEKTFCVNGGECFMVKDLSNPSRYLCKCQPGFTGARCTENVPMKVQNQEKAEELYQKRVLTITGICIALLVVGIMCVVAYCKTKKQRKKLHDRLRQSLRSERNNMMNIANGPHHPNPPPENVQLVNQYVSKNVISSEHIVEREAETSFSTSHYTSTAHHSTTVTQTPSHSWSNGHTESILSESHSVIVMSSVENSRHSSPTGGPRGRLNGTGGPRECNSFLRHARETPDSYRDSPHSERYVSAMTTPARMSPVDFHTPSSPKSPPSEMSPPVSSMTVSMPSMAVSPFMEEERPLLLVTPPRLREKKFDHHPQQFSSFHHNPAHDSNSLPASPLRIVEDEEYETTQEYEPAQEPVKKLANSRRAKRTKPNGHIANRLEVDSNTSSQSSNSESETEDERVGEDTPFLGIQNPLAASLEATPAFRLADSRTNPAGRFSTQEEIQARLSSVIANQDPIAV

| SMILES | composite z-score |
| --- | --- |
| COc1ccc(NC(=O)O[C@H]2[C@H](OC(=O)c3cc4ccccc4[nH]3)[C@@H](OC(=O)c3cc4ccccc4[nH]3)[C@@H](OC)O[C@@H]2CO)cc1 | 0.765 |
| C=C(CCCC)C(=O)CC[C@H](OC(=O)c1cccnc1)c1ccc(OCCO)cc1 | 0.766 |
| C=CCN1C(=O)[C@]2(Cc3ccccc3)N=C(c3ccc(OCCCO)cc3)O[C@@H]2c2ccccc21 | 1.55 |
| CC(=O)NCCCC[C@@H]1NC(=O)[C@H]2C[C@@H](C(=O)NCCCCCNC(=O)CS)[C@@H](c3ccc(O)cc3)N2C1=O | 0.0616 |
| C=CCC(OC(C)=O)[C@@H]1[C@@H](N(Cc2cc3ccccc3o2)C(=O)Cc2ccc(OC)cc2)c2cc(OCCCO)ccc2N1C(=O)c1ccc2ccccc2c1 (stereo partly specified) | -0.336 |
| CC(c1ccccc1)C(O)C1C=CC2C(=O)N(c3ccccc3)C(=O)C2N1Nc1ccccc1 (stereo unspecified) | 1.53 |
| COc1ccc([C@H]2C[C@H]3C(Br)=C[C@@]2(CO)C(=O)[C@]32CO2)cc1 | -0.202 |
| COCCOC(=O)N1C(=O)[C@@]2(c3cc(C#CCCO)ccc31)[C@H](c1ccc(OCCO)cc1)N1[C@H](c3ccccc3)[C@H](c3ccccc3)OC(=O)[C@H]1[C@@H]2C(N)=O | 0.741 |
| CCCCN1CC=CC23O[C@@H]4/C=C\CCCOC(=O)C4[C@H]2C(=O)N(CCCCCO)[C@@H]3C1=O (stereo partly specified) | -1.18 |
| NCCCCCCNC(=O)[C@H]1C[C@H]2C(=O)N[C@@H](Cc3ccccc3)C(=O)N2[C@H]1c1cccc(OCCO)c1 | 1.7 |
| COc1ccc([Si](C)(C)[C@@H]2[C@@H](CCn3cc(CCO)nn3)O[C@]3(C(=O)N(Cc4cccc(N5C(=O)c6cccc7cccc5c67)c4)c4ccccc43)[C@H]2C)cc1 | 0.98 |
